# Bioassay records: PubChem, National Center for Advancing Translational Sciences (NCATS)
# This is a sample that favours compounds with a hit; in the whole collection about 18% have one here.
# RORgamma inh – inhibitors of mouse ROR gamma transcriptional activity; P51450; actives 5.4% (n = 310,000); Drosophila S2 Gal4-RORgamma UAS-luciferase reporter, 20 h; Potency, µM (series often up to 53.6 µM), for inactives: at the highest dose activity change, negative = inhibition, actives largely listed as inhibitors; note: potency is the fitted concentration of half-maximal effect; nearly all actives have a fitted effect of over 60% in size
# Target sequence (P51450 whole entry, looked up, the tested form may be a part): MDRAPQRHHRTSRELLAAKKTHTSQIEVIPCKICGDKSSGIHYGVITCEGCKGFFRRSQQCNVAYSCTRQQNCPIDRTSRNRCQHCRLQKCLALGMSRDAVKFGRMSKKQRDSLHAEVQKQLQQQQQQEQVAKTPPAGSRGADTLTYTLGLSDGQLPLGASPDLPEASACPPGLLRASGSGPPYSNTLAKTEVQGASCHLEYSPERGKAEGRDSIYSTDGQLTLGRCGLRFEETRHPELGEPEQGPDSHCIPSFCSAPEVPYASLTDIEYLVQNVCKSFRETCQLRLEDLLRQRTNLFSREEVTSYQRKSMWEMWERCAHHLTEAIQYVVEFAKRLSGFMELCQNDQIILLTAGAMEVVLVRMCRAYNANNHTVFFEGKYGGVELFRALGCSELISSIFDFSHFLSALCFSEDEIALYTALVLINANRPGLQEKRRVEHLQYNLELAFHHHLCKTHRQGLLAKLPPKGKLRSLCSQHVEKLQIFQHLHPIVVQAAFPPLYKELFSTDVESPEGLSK
#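 Read-out: Photinus luciferase luminescence; inhibitors lower reporter signal. Insect Schneider cells with Gal4-ROR gamma fusion under metallothionein promoter, UAS reporter; 700 uM final copper sulfate induction, 20 hr, ambient temperature.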
# LDHA inh – blocks human lactate dehydrogenase A. purified LDHA, NADH/diaphorase-resazurin fluorescence; stronger effect = lower value. activity change, % (values are at about 110 or 230 µM). actives 0.15% (n = 480,000). AID 1347041; in the data active = activity change below about -30%; inconclusive = mostly about -25% to -30%;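 note: plate controls were DMSO wells for no effect and wells without enzyme for full effect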
#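 Resorufin fluorescence (ex540/em590), read at 0 and 20 min after diaphorase/resazurin addition, reports the NADH left after a 5 min room-temperature reaction of 2 nM human LDH5 with 0.06 mM NADH and 0.2 mM pyruvate.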
# DT40 TDP1 no CPT – qHTS for Inhibitors of human tyrosyl-DNA phosphodiesterase 1 (TDP1): qHTS in cells in absence of CPT. DT40 Tdp1-/- hTDP1 cells, no CPT, ATP luminescence, 48 h. Potency, µM (series often up to 46.2 µM), for inactives: top-dose activity change, negative = growth inhibition, actives largely listed as inhibitors. actives 15% (n = 420,000). AID 686978, 2013; note: potency is the fitted concentration of half-maximal effect; nearly all actives have a fitted effect of over 55% in size
#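 No-CPT arm: Tdp1-/-;hTDP1 DT40 cells (400/well) plus compounds, incubated ≥48 hr at 37 °C. Readout CellTiter-Glo luminescence.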
# Gal4-VP16 FLuc – counter-screen for ROR gamma inhibitors: Gal4-VP16 reporter | AID 2546 | actives 3.5% (n = 310,000) | Drosophila S2 Gal4-VP16 UAS-luciferase, luminescence, 20 h | Potency, µM (titrated, usually from 53.6 µM), inactives show top-dose activity, negative = inhibition, most hits filed as inhibitors;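 note: Gal4-VP16 expression switched on by copper sulfate through the metallothionein promoter; potency is the fitted concentration of half-maximal effect; nearly all actives have a fitted effect of over 50% in size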
# DT40 TDP1 CPT – growth inhibition of DT40 Tdp1-/-;hTDP1 cells with camptothecin (screen for TDP1 inhibitors); Potency, µM (titrated, usually from 46.2 µM), for inactives: at the highest dose activity change, negative = growth inhibition, hits mostly inhibitors; chicken DT40 Tdp1-/-;hTDP1 cells + 20 nM CPT, ATP luminescence, 48 h; actives 12% (n = 420,000); note: potency is the fitted concentration of half-maximal effect; nearly all actives have a fitted effect of over 55% in size
#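 Chicken DT40 Tdp1-/- cells stably complemented with human TDP1 were seeded at 400 cells/well in medium containing 20 nM camptothecin, exposed to pin-transferred compounds, and grown at 37 °C for at least 48 hr. Viability was read as ATP luminescence.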
# IL1B secr inh – inflammasome signaling inhibition, IL-1 beta readout | THP-1 LPS/ATP IL-1B secretion, AlphaLISA, 16 h; stronger effect = lower value | activity change, % at 57.5 µM | actives 4.7% (n = 360,000) | AID 743279; in the data active = activity change below about -50%; inconclusive = mostly about -30% to -49%
#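 THP-1 cells pretreated 1 hr with compounds (up to 57.5 uM final), then stimulated with LPS (250 ng/mL final) plus ATP (1.25 mM final); secreted IL-1B measured by AlphaLISA after 16 hr, decreased signal indicating inhibition.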
# An asterisk follows results filed as active; u = inconclusive; x = no result given. Unless noted, calls come from the whole dose curve; as a rule, active = well fitted curve in the direction sought with a large enough effect; inconclusive = small, poorly fitted or top-dose-only effect, or another doubt; inactive = no such curve, though single readings can be large; an effect the other way counts as inactive or inconclusive. Unless noted, % is set by controls: 0 for no effect and ±100 for the full control effect.
SMILES,RORgamma inh,LDHA inh,DT40 TDP1 no CPT,Gal4-VP16 FLuc,DT40 TDP1 CPT,IL1B secr inh
COc1cc2nc(CSCC(=O)N3CCC(=O)CC3)[nH]c(=O)c2cc1OC,x,8.4,x,x,x,x
CCCCOc1ccc(NC(=O)Cc2ccc(OC)cc2)c2cccnc12,x,34.8,x,x,x,x
C#CCNC(=O)CNC(=O)CCc1ncc(-c2ccccc2)o1,x,-5.0,x,x,x,x
CCCN(CCC)S(=O)(=O)c1cc(Br)cc2c1N(C(=O)CC)CC2,u,7.4,10.3µM*,u,9.2µM*,-10.4
COc1ccccc1CCC(=O)Nc1nccs1,-6.3%,-3.2,u,17.3%,-16.9%,-5.7
c1ccc(SCc2nnc3sc(-c4ccccn4)nn23)cc1,x,12.7,x,x,x,x
CC(C)OCCCNC(=S)Nc1ccc(S(N)(=O)=O)cc1,8.0%,-11.9,u,35.5µM*,23.1µM*,10.2
COc1ccc(S(=O)(=O)N2CCCCCC2)cc1NC(=O)Cc1cc(OC)c(OC)c(OC)c1,u,3.4,u,4.7%,-3.5%,0.0
COCCn1ccc2c(OCC(=O)Nc3ccccc3)cccc2c1=O,x,-6.3,x,x,x,x
Cc1cccc(N2CCN(C(c3ccncc3)c3nnnn3C(C)(C)C)CC2)c1C (configuration not stated),0.0%,-5.6,18.4µM*,-10.4%,-6.3%,u
Cc1nc(N2N=C3/C(=C/c4ccc(F)cc4)CCCC3C2c2ccc(F)cc2)sc1C(=O)N(C)C (configuration not stated),-0.3%,3.5,29.1µM*,u,u,-2.3
O=C(COc1ccc2ccccc2c1Br)NC(=S)Nc1cccc(CO)c1,7.94µM*,-5.2,u,10µM*,-4.3%,-12.4
N#Cc1nc(-c2ccccc2)[nH]c1C#N,x,-3.9,x,x,x,x
Cn1c(N2CCN(C(c3ccccc3)c3ccccc3)CC2)nc2ccccc21,11.2µM*,-2.7,18.4µM*,12.6µM*,u,-84.1*
N#Cc1ccc(OCC(O)CN2CCN(CC(O)COc3ccc(C#N)cc3)CC2)cc1 (configuration not stated),0.3%,-8.1,25.9µM*,-2.6%,u,15.9
O/N=C/c1cc[n+](C/C=C\c2ccccc2)cc1,x,-1.2,x,x,x,x
Cc1cnc(NC(=O)CSc2nnc(COc3c(C)cccc3C)o2)s1,11.2µM*,0.8,2.4%,u,-11.6%,48.3
CCOC(=O)C(CC)(CC)C(=O)/C=C/c1ccc(Br)cc1,u,-4.5,16.4µM*,u,u,-103.5*
O=C(COCc1cc(-c2ccc(F)cc2)on1)Nc1cccc(O)c1,x,1.3,x,x,x,x
CCOC(=O)c1ccc(-c2c(-c3ccc(OC)cc3)oc(=O)c3cc(OC)c(OC)cc23)cc1F,x,0.3,10.3µM*,x,20.6µM*,14.7
O=C(NCCCn1ccnc1)C(=O)Nc1ccccc1,10.7%,-6.6,u,5.8%,16.4µM*,13.3
CC1CCCCC1NC(=S)NC1CC(C)(C)NC(C)(C)C1 (configuration not stated),x,-1.2,x,x,x,x
COc1cc2c(cc1OC)C(C)N(C(=O)c1ccc(Cl)c(S(=O)(=O)N3CCCCC3)c1)CC2 (configuration not stated),u,-2.9,10.3µM*,-2.7%,20.6µM*,-16.3
O=[N+]([O-])c1cc(CN2CCOCC2)c2cccnc2c1O,2.6%,23.3,u,4.4%,u,16.2
COc1ccc(CCNC(=O)c2ccc3c(c2)ncn3-c2ccc(C(C)C)cc2)cc1OC,x,1.0,18.4µM*,x,10.3µM*,x
CCCCCn1nc(C(=O)Nc2nc3ccccc3s2)c2ccccc2c1=O,x,5.8,x,x,x,x
